Pf growth 96h = P. falciparum growth inhibition at 96 hours; P. falciparum luciferase reporter growth, 96 h; 6.9% of 320,000 active; AID 504834; Potency, µM (titrated, usually from 28.7 µM), inactives show top-dose activity change, negative = inhibition, hits mostly inhibitors; note: potency is the fitted concentration of half-maximal effect; % is set by controls: 0 for no effect and ±100 for the full control effect
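Erythrocytes infected with luciferase-expressing P. falciparum were dispensed at 2% hematocrit and 0.05% parasitemia (final), then incubated with compounds 96 hours at 37 C in 5% CO2. Luminescence after detection reagent addition reported growth.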
HCV inh = HCV inhibition; 3.4% of 340,000 active; Potency, µM (titrated, usually from 41.8 µM), inactives show at the top dose activity change, negative = inhibition, most hits filed as inhibitors; Huh7.5.1 HCVcc-Cre infection, luciferase reporter, 44 h; note: potency is the fitted concentration of half-maximal effect; % is set by controls: 0 for no effect and ±100 for the full control effect
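Cells seeded at 1,000/well and cultured 4 h, then compounds added followed by HCVcc-Cre virus (~0.5 moi). After 44 h further culture, luciferase substrate was added, plates held 15 min at room temperature, and luminescence read for 15 sec.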
Shiga toxin inh = blocks Shiga toxin action in Vero cells | inhibition, % at 38.7 µM | 9.2% of 290,000 active | Vero cells, Shiga toxin protein synthesis inhibition reporter; in the data active = inhibition mostly above about 28%, no sharp cut-off; inactive = mostly below about 43%; note: 0% is about no effect
AMA1-RON2 inh = AMA1-RON2 (P. falciparum) interaction inhibition; AlphaScreen AMA1-biotinylated RON2 peptide binding; Potency, µM (top dose mostly 58.2 µM), for inactives: top-dose activity change, negative = inhibition, usual class: inhibitors; 0.2% of 360,000 active;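 note: potency is the fitted concentration of half-maximal effect; 0% = vehicle wells and -100% = peptide control; nearly all actives have a fitted effect of over 45% in size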
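AMA1 (3D7) with his tag at 25 nM final met compounds first, then biotinylated RON2 peptide at 25 nM; detection used donor plus acceptor beads, 10 µg/mL apiece, read by AlphaScreen after 30 min at room temperature.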
Pf growth 48h = P. falciparum growth inhibition at 48 hours (one generation); P. falciparum luciferase growth in erythrocytes, 48 h; Potency, µM (series often up to 28.7 µM), without a hit: at the top dose activity change, negative = inhibition, most hits filed as inhibitors; 5.9% of 310,000 active; note: potency is the fitted concentration of half-maximal effect; % is set by controls: 0 for no effect and ±100 for the full control effect
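Luciferase-expressing P. falciparum in infected erythrocytes (2% hematocrit, 0.1% parasitemia final) in RPMI 1640/0.5% Albumax were exposed to compound for 48 hours at 37 C, 5% CO2; growth read as luminescence.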
CHX counter = counter-screen hit for Shiga toxin inhibitors, cycloheximide; cell reporter, cycloheximide protein synthesis inhibition counterscreen; max response, %; 12% of 300,000 active; AID 2314; in the data active = max response mostly above about 13%, no sharp cut-off; inactive = mostly below about 14%; note: read at 38.3 µM for the half of the compounds with a filed dose; 0% is about no effect
HCV inh confirm = confirmation of hepatitis C virus inhibitors. AID 720575. Potency, µM (series often up to 41.8 µM), for inactives: top-dose activity, negative = inhibition, most hits filed as inhibitors. 78% of 640 active. shares compounds with HCV inh. HCVcc-Cre infectious virus cell assay, luciferase, inhibition; note: potency is the fitted concentration of half-maximal effect; nearly all actives have a fitted effect of over 80% in size
HCV cytotox = counter-screen for HCV inhibitors: host cell cytotoxicity | 22% of 640 active | AID 720576 | HCV host cell line cytotoxicity counterscreen | Potency, µM (titrated, usually from 41.8 µM), inactives show at the highest dose activity change, negative = cytotoxicity, hits mostly inhibitors | shares compounds with HCV inh;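 note: potency is the fitted concentration of half-maximal effect; 44 h compound exposure; % is set by controls: 0 for no effect and ±100 for the full control effect; nearly all actives have a fitted effect of over 55% in size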
The depositor's hits bear a star; [ ] = dose if it differs, or a comment. Rows were chosen to be rich in hits. Some 21% of all compounds tested hit in one or more screens of this group. Unless noted, calls come from the whole dose curve; as a rule, active = well fitted curve in the direction sought with a large enough effect; inconclusive = small, poorly fitted or top-dose-only effect, or another doubt; inactive = no such curve, though single readings can be large; an effect the other way counts as inactive or inconclusive.

What do the screens show for `CCOC(=O)c1cc2c(=O)n3ccccc3nc2n(CCCOC)c1=NC(=O)C(C)(C)C`?
Pf growth 96h: 0.6%; HCV inh: inconclusive; Shiga toxin inh: -20.0; AMA1-RON2 inh: 12.9%; Pf growth 48h: 2.8%; CHX counter: -4.1; HCV inh confirm: inconclusive; HCV cytotox: -15.5%

Results for Cc1cccc(NC(=O)CS(=O)CC(=O)Nc2cnc3ccccc3c2)c1C (stereo not drawn) ?
Pf growth 96h: inconclusive; HCV inh: -2.4%; Shiga toxin inh: -18.2; AMA1-RON2 inh: 53.2%; Pf growth 48h: 11.6%; CHX counter: 6.2

Results for CCN1CCN(c2cc(C)c3cc(NC(=O)c4cc(OC)cc(OC)c4)ccc3n2)CC1 ?
Pf growth 96h: inconclusive; HCV inh: 2.24µM*; Shiga toxin inh: 63.6*; AMA1-RON2 inh: 8.7%; Pf growth 48h: inconclusive; CHX counter: 18.5*; HCV inh confirm: 25µM*; HCV cytotox: 22.3µM*

How did COc1ccc(-c2nc(SCc3ccccc3)n(S(C)(=O)=O)n2)cc1 do in these assays?
Pf growth 96h: 106.7%; HCV inh: 2.82µM*; Shiga toxin inh: 14.1; AMA1-RON2 inh: 4.6%; Pf growth 48h: 35.9%; CHX counter: 1.7; HCV inh confirm: -27.1%; HCV cytotox: 34.5%

Results for COc1cccc(N(C(=O)CCl)C(C(=O)NCCc2ccccc2)c2cccs2)c1 (stereo not drawn) ?
Pf growth 96h: 9.28µM*; HCV inh: 0.708µM*; Shiga toxin inh: -15.3; AMA1-RON2 inh: 4.1%; Pf growth 48h: 11.7µM*; CHX counter: -1.8; HCV inh confirm: 0.887µM*; HCV cytotox: 0.499µM*

What do the screens show for `C/C(=N\NC(=O)c1ccc(NS(=O)(=O)c2cccs2)cc1)c1ccc(O)cc1O`?
Pf growth 96h: -57.2%; HCV inh: -18.9%; Shiga toxin inh: 13.5; AMA1-RON2 inh: 37.8%; Pf growth 48h: inconclusive; CHX counter: 9.7

How did COC(=O)c1nn2c(C(F)(F)F)cc(-c3ccc(Br)o3)nc2c1Br do in these assays?
HCV inh: 5.62µM*; Shiga toxin inh: 24.4; AMA1-RON2 inh: inconclusive; Pf growth 48h: 15.9%; CHX counter: -4.2; HCV inh confirm: inconclusive; HCV cytotox: -19.1%

How did CC(C)C[C@H](NC(=O)[C@@H](Cc1c[nH]c2ccccc12)NC(=O)[C@H](Cc1ccc(O)cc1)NC(=O)[C@H](CO)NC(=O)[C@H](Cc1c[nH]c2ccccc12)NC(=O)[C@H](Cc1cnc[nH]1)NC(=O)[C@@H]1CCC(=O)N1)C(=O)N[C@@H](CCCN=C(N)N)C(=O)N1CCC[C@H]1C(=O)NCC(N)=O do in these assays?
Shiga toxin inh: -4.6; CHX counter: -1.6

What do the screens show for `CCN(CC)c1ccc(NC(=O)/C=C/c2cc(Br)ccc2OC)cc1`?
Pf growth 96h: 0.0%; HCV inh: inconclusive; Shiga toxin inh: -10.5; AMA1-RON2 inh: inconclusive; Pf growth 48h: inconclusive; CHX counter: 0.5; HCV inh confirm: 12.5µM*; HCV cytotox: inconclusive

Results for O=[N+]([O-])c1ccc(S(=O)(=O)CC(CN2CCCCC2)N2CCCCC2)cc1 (stereo not drawn) ?
Pf growth 96h: 13.6%[5.75 µM]; HCV inh: 4.47µM*; Shiga toxin inh: 24.4; AMA1-RON2 inh: -1.4%; Pf growth 48h: 18.7%[5.75 µM]; CHX counter: 13.5; HCV inh confirm: 11.2µM*; HCV cytotox: 19.9µM*

Results for Cc1cc(C)c(CN2CCN(C(=O)Cn3cnc4c(OCc5ccccc5)ncnc43)CC2)c(C)c1 ?
HCV inh: 0.562µM*; AMA1-RON2 inh: -2.3%; HCV inh confirm: 2.5µM*; HCV cytotox: 5.6µM*

Results for CC(C)(C)OC(=O)N[C@@H](C(=O)OC(C)(C)C)c1ccc(Br)cc1 ?
Pf growth 96h: inconclusive; HCV inh: inconclusive; AMA1-RON2 inh: 15.0%; Pf growth 48h: inconclusive

Results for CC(C)C(=O)N1CCC1(C)C(=O)NCc1ccc(C(C)(C)C)cc1 (stereo not drawn) ?
AMA1-RON2 inh: 0.0%

Results for COc1ccc(-c2nonc2NC(=O)c2ccco2)cc1OC ?
Pf growth 96h: inconclusive; HCV inh: 7.4%; Shiga toxin inh: -8.0; AMA1-RON2 inh: 8.9%; Pf growth 48h: inconclusive; CHX counter: 0.6

What do the screens show for `N#CCCN(Cc1cccnc1)C(=S)NC1CC2C=CC1C2` (stereo not drawn)?
Pf growth 96h: 24.9%; HCV inh: 0.6%; Shiga toxin inh: -7.1; AMA1-RON2 inh: -17.1%; Pf growth 48h: 35.1%; CHX counter: -0.5

How did Oc1ccc(N2CCN(Cc3nc4ccccc4[nH]3)CC2)cc1 do in these assays?
Pf growth 96h: inconclusive; HCV inh: 10.7%; Shiga toxin inh: 3.5; AMA1-RON2 inh: 15.5%; Pf growth 48h: -16.7%; CHX counter: -5.3

How did NS(=O)(=O)c1ccc(CCNC(=O)C2CC(=O)N(Cc3ccccc3Cl)C2)cc1 (stereo not drawn) do in these assays?
Pf growth 96h: -32.2%; HCV inh: 12.5%; AMA1-RON2 inh: -2.5%; Pf growth 48h: 7.6%

How did Cc1[nH]c(=O)[nH]c(=O)c1S(=O)(=O)N1CCCC(C(=O)NCCC2=CCCCC2)C1 (stereo not drawn) do in these assays?
Pf growth 96h: inconclusive; HCV inh: -0.4%; Shiga toxin inh: -18.2; AMA1-RON2 inh: 0.8%; Pf growth 48h: inconclusive; CHX counter: -2.3

Results for CC1=C(C(=O)OC2CCCCC2)C(c2ccc(O)cc2)NC(=O)N1 (stereo not drawn) ?
Pf growth 96h: 0.0%; HCV inh: 8.0%; Shiga toxin inh: -9.6; AMA1-RON2 inh: 4.8%; Pf growth 48h: 1.7%; CHX counter: -1.1

How did Cc1noc(C)c1COC(=O)c1ccc(F)c(S(=O)(=O)N2CCCCC2)c1 do in these assays?
Pf growth 96h: -26.9%; HCV inh: inconclusive; Shiga toxin inh: -16.8; AMA1-RON2 inh: 7.0%; Pf growth 48h: -9.1%; CHX counter: -0.8; HCV inh confirm: 28µM*; HCV cytotox: -35.8%

What do the screens show for `COC(=O)c1cc2ccsc2n1CC(=O)Nc1cc(Cl)ccc1OC`?
Pf growth 96h: -10.0%; HCV inh: 3.16µM*; Shiga toxin inh: 0.9; AMA1-RON2 inh: 0.9%; Pf growth 48h: inconclusive; CHX counter: -1.9; HCV inh confirm: 7.91µM*; HCV cytotox: 14.1µM*

Results for COc1ccc2c(c1OC)C(=O)N1N=C(c3ccc(F)cc3)CC21 (stereo not drawn) ?
Pf growth 96h: 139.4%; HCV inh: 1.6%; Shiga toxin inh: 20.8; AMA1-RON2 inh: 4.3%; Pf growth 48h: inconclusive; CHX counter: 9.8

How did Cc1ccc(C(=O)c2c3ccc([N+](=O)[O-])cc3[n+]([O-])n2CCCN)cc1 do in these assays?
Pf growth 96h: inconclusive; HCV inh: 7.94µM*; AMA1-RON2 inh: 9.0%; Pf growth 48h: -93.8%; HCV inh confirm: 7.05µM*; HCV cytotox: 50.5%

Bioassay records as filed in PubChem BioAssay.
